Records with an inconclusive call do not appear. A call without a number means that no potency is given here. Calls of active or inactive are those of the source. The call rests on the fitted dose curve; in most records, active means well fitted inhibition curve with a large enough effect; inconclusive means small, poorly fitted or top-dose-only effect; inactive means flat fitted curve, though single readings scatter.
System: not listed separately
Assay: qHTS profiling for inhibitors of Plasmodium falciparum proliferation (AID 504749); further: nearly all actives have a fitted effect of over 60% in size
Conditions: P. falciparum in erythrocytes, SYBR Green DNA, 72 h; at 28.7 µM (top of the series); parasite line A
Summary of the method: (§1)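 Parasite proliferation within erythrocytes, 72 h exposure. Endpoint: SYBR Green I fluorescence after overnight lysis at room temperature. Controls: 0.29 uM artemisinin, DMSO.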
Potency means the concentration at half of the fitted maximal effect.

SMILES	activity, negative = inhibition
NCCc1ccc(O)cc1	8.86% (inactive)
CC(C)NC(C)C	6.47% (inactive)
Clc1cccc(SC2CCNCC2)n1	12.4% (inactive)
Clc1ccc2c(c1)C(c1ccccc1)=NCc1nncn1-2	-1.68% (inactive)

Same assay, conditions: P. falciparum in erythrocytes, SYBR Green DNA, 72 h; at 28.7 µM (top of the series); parasite line B

SMILES	activity, negative = inhibition
CCCC(C)(COC(N)=O)COC(N)=O	9.68% (inactive)
CCC1(c2ccccc2)C(=O)N(COC)C(=O)N(COC)C1=O	7.29% (inactive)
CCC(C)(C)c1ccc(O)cc1	14.5% (inactive)
C=C(C)[C@H]1CN[C@H](C(=O)O)[C@H]1CC(=O)O	11.4% (inactive)
CN1CCC(O)(c2ccc(F)cc2)C(C(=O)c2ccc(F)cc2)C1 (configuration not stated)	-4.09% (inactive)
O=C1Nc2ccc(Cl)cc2C(c2ccccc2)=NC1O (configuration not stated)	3.16% (inactive)
COP(=S)(OC)Oc1ccc(SC)c(C)c1	12.2% (inactive)
COP(=S)(OC)Oc1ccc(S(=O)(=O)N(C)C)cc1	1.31% (inactive)
CCOC(=O)CC(SP(=S)(OC)OC)C(=O)OCC (configuration not stated)	-3.96% (inactive)
CCC1(CC)C(=O)C=CNC1=O	6.45% (inactive)
CN1C(=O)CC(=O)N(c2ccccc2)c2cc(Cl)ccc21	-1.48% (inactive)
C[C@]12CCC(=O)C=C1CC[C@@H]1[C@@H]2CC[C@]2(C)C(=O)CC[C@@H]12	3.53% (inactive)
CN1C(=O)NC(=O)C(C)(C2=CCCCC2)C1=O (configuration not stated)	7.06% (inactive)
Nc1ccccc1C(=O)O	4.96% (inactive)
Cc1ncsc1CCCl	0.0082% (inactive)
CCCCCCCCCC(=O)O[C@H]1CC[C@H]2[C@@H]3CCC4=CC(=O)CC[C@@H]4[C@H]3CC[C@]12C	11.7% (inactive)
NCCc1ccc(O)cc1	7.85% (inactive)
CC(C)NC(C)C	12.2% (inactive)
Clc1cccc(SC2CCNCC2)n1	2.53% (inactive)
Clc1ccc2c(c1)C(c1ccccc1)=NCc1nncn1-2	10.3% (inactive)

System: 3D7
Assay: as above
Conditions: P. falciparum in erythrocytes, SYBR Green DNA, 72 h; series mostly up to 28.7 µM
Summary of the method: as §1

SMILES	Potency
c1ccc2c(c1)sc1ccccc12	inactive
O=c1oc2ccccc2c(O)c1Cc1c(O)c2ccccc2oc1=O	inactive
COc1c2c(cc3c1OCO3)CCN(C)C2	inactive
CCCC(C)(COC(N)=O)COC(N)=O	inactive
CCC1(c2ccccc2)C(=O)N(COC)C(=O)N(COC)C1=O	inactive
CCC(C)(C)c1ccc(O)cc1	inactive
C=C(C)[C@H]1CN[C@H](C(=O)O)[C@H]1CC(=O)O	inactive
O=C(N/N=C/c1ccc([N+](=O)[O-])o1)c1cc([N+](=O)[O-])cc([N+](=O)[O-])c1O	891 nM (active)
CN1CCC(O)(c2ccc(F)cc2)C(C(=O)c2ccc(F)cc2)C1 (configuration not stated)	inactive
NNc1ccccc1	inactive
O=C1Nc2ccc(Cl)cc2C(c2ccccc2)=NC1O (configuration not stated)	inactive
COP(=S)(OC)Oc1ccc(SC)c(C)c1	inactive
COP(=S)(OC)Oc1ccc(S(=O)(=O)N(C)C)cc1	inactive
CCOC(=O)CC(SP(=S)(OC)OC)C(=O)OCC (configuration not stated)	inactive
CCC1(CC)C(=O)C=CNC1=O	inactive
CC(C)(C)NCC(O)c1ccccc1Cl (configuration not stated)	inactive
CN1C(=O)C(O)N=C(c2ccccc2)c2cc(Cl)ccc21 (configuration not stated)	inactive
CN1C(=O)CC(=O)N(c2ccccc2)c2cc(Cl)ccc21	inactive
C[C@]12CCC(=O)C=C1CC[C@@H]1[C@@H]2CC[C@]2(C)C(=O)CC[C@@H]12	inactive
CN1C(=O)NC(=O)C(C)(C2=CCCCC2)C1=O (configuration not stated)	inactive
Nc1ccccc1C(=O)O	inactive
Cc1ncsc1CCCl	inactive
CCCCCCCCCC(=O)O[C@H]1CC[C@H]2[C@@H]3CCC4=CC(=O)CC[C@@H]4[C@H]3CC[C@]12C	inactive
NCCc1ccc(O)cc1	inactive
CN1C[C@H](C(=O)N[C@]2(C)O[C@@]3(O)[C@@H]4CCCN4C(=O)[C@H](Cc4ccccc4)N3C2=O)C=C2c3cccc4[nH]cc(c34)C[C@H]21	891 nM (active)
CC(C)NC(C)C	inactive
Clc1cccc(SC2CCNCC2)n1	inactive
Clc1ccc2c(c1)C(c1ccccc1)=NCc1nncn1-2	inactive
